About 83,000 compounds went through this panel and 20% of them were active in at least one assay; those are over-represented in the sample as a whole.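 Plates (96-well) were seeded with cells, treated with compound at one concentration, and incubated for 48 hours before percent growth was determined.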 Calls of active or inactive are those of the source. The calls were made as follows: active = growth percent below 10; inactive = the rest.
How the values were obtained:
Test in all cases: NCI-60 one-dose screen, 48 h (100 = growth as untreated, 0 = no growth, -100 = all killed)
Conditions in all cases: 10 µM unless noted
T-47D breast = test system: T-47D breast
BT-549 breast = test system: BT-549 breast
MDA-MB-435 melanoma = test system: MDA-MB-435 melanoma
MCF7 breast = test system: MCF7 breast
HCT-116 colon = test system: HCT-116 colon
HCC-2998 colon = test system: HCC-2998 colon
KM12 colon = test system: KM12 colon
SW-620 colon = test system: SW-620 colon

Measured: growth

N/C(=N\c1nc2ccccc2s1)NC(=O)Nc1ccccc1Cl
active: MDA-MB-435 melanoma -31.8%
inactive: T-47D breast 37% | BT-549 breast 18.6% | MCF7 breast 21.1% | HCT-116 colon 13% | HCC-2998 colon 14.2% | KM12 colon 12.7%

COc1ccc2cc(C3=CC(=O)CCC3)ccc2c1
inactive: T-47D breast 59.6% | BT-549 breast 97.1% | MDA-MB-435 melanoma 93% | SW-620 colon 117% | MCF7 breast 110% | HCT-116 colon 92.5% | KM12 colon 109%

C(=C1c2ccccc2-c2ccccc21)c1ccccn1
active: MDA-MB-435 melanoma -7.78%
inactive: T-47D breast 63.8% | BT-549 breast 58.8% | MCF7 breast 38% | HCT-116 colon 43.5% | HCC-2998 colon 80.6% | KM12 colon 39.6%

CC(NC(=O)Oc1cccc2ccccc12)c1ccccc1 (centres undefined)
inactive: T-47D breast 92.7% | BT-549 breast 106% | MDA-MB-435 melanoma 102% | SW-620 colon 98.6% | MCF7 breast 87.8% | HCT-116 colon 105% | KM12 colon 99.8%

O=C1C=CC(=O)N1c1ccccc1N1C(=O)C=CC1=O
inactive: T-47D breast 102% | BT-549 breast 104% | MDA-MB-435 melanoma 122% | SW-620 colon 57.9% | MCF7 breast 97.1% | HCT-116 colon 105% | KM12 colon 117%

C[C@@H]1C[C@@H]([C@@H](CC2CC(=O)NC(=O)C2)OC(=O)CC(=O)c2ccccc2)C(=O)[C@@H](C)C1
inactive: BT-549 breast 14.6% | MDA-MB-435 melanoma 11.6% | SW-620 colon 15.1% | MCF7 breast 14.7% | KM12 colon 12%
active: T-47D breast -2.63% | HCT-116 colon 5.68%

O=c1[nH]c(N2CCC(Cc3ccccc3)CC2)nc2sc3c(c12)CCCC3
inactive: T-47D breast 96.6% | BT-549 breast 109% | MDA-MB-435 melanoma 102% | MCF7 breast 98.1% | HCT-116 colon 104% | HCC-2998 colon 103% | KM12 colon 100%

O=C(NCCNC(=O)Oc1cccc2ccccc12)Oc1cccc2ccccc12
inactive: T-47D breast 71.7% | BT-549 breast 105% | MDA-MB-435 melanoma 114% | SW-620 colon 102% | MCF7 breast 84.4% | HCT-116 colon 99.7% | KM12 colon 104%

Cc1ccc(N/N=C(/C(=O)c2ccc(Cl)cc2)c2nc(C)cc(=O)[nH]2)cc1
inactive: T-47D breast 88.3% | BT-549 breast 118% | MDA-MB-435 melanoma 123% | MCF7 breast 91% | HCT-116 colon 86.9% | HCC-2998 colon 116% | KM12 colon 115%

CCOC(=O)/C(=C/CC/C(C)=C/CC/C(C)=C/CCc1ccoc1)CC(=O)N1CCCCC1
inactive: T-47D breast 27.7% | BT-549 breast 88% | MDA-MB-435 melanoma 34.1% | SW-620 colon 64.6% | MCF7 breast 32% | HCT-116 colon 44.9% | KM12 colon 49%

O=C(O)c1ccc2cccnc2c1O
active: BT-549 breast -16.5% | HCT-116 colon 2.32%
inactive: T-47D breast 10.3% | MDA-MB-435 melanoma 10.1% | MCF7 breast 10.8% | HCC-2998 colon 10.2% | KM12 colon 15.1%

OC(c1cc(-c2cccc(Cl)c2)nc2ccccc12)C1CCCCN1 (centres undefined)
active: T-47D breast -71.6% | MDA-MB-435 melanoma -56.9% | SW-620 colon -66.6% | MCF7 breast -86.9% | HCT-116 colon -89.8% | KM12 colon -88.1%
inactive: BT-549 breast 67%

Nc1nc(NC2CC2)c2ncn(C3C=CC(CO)C3)c2n1 (centres undefined)
inactive: T-47D breast 110% | BT-549 breast 115% | MDA-MB-435 melanoma 105% | MCF7 breast 107% | HCT-116 colon 109% | HCC-2998 colon 103% | KM12 colon 99.7%

NC(=O)NS(=O)(=O)c1ccc(N2N=C(C(F)(F)F)CC2c2cc(C(F)(F)F)cc(C(F)(F)F)c2)cc1 (centres undefined)
inactive: T-47D breast 72.4% | BT-549 breast 98% | MDA-MB-435 melanoma 40% | MCF7 breast 49.7% | HCT-116 colon 55.9% | HCC-2998 colon 88.2% | KM12 colon 71%

O=C(COc1ccc(/C=C2\Cc3ccccc3C2=O)cc1)c1ccc(Cl)cc1
inactive: T-47D breast 102% | BT-549 breast 113% | MDA-MB-435 melanoma 95.4% | MCF7 breast 97.1% | HCT-116 colon 77.7% | HCC-2998 colon 82.2% | KM12 colon 107%

CC(=O)N1N=C(c2ccc(Nc3nc(NCCO)nc(NCCO)n3)cc2)CC1c1ccc(Cl)cc1 (centres undefined)
inactive: T-47D breast 66.2% | BT-549 breast 87.9% | MDA-MB-435 melanoma 101% | MCF7 breast 90.5% | HCT-116 colon 83.4% | HCC-2998 colon 102% | KM12 colon 100%

O=C1C2C(C(=O)N1CC[Se][Se]CCN1C(=O)C3C(C1=O)[C@H]1C=C[C@@H]3C1)[C@H]1C=C[C@@H]2C1 (some centres undefined)
inactive: HCC-2998 colon 28.6%
active: T-47D breast 5.4% | BT-549 breast -40.3% | MDA-MB-435 melanoma -65.9% | MCF7 breast 9.03% | HCT-116 colon 1.96% | KM12 colon 0.112%

O=C(Nc1ccc2c(c1)C(=O)c1ccccc1-2)c1ccccc1
active: HCT-116 colon -20.7%
inactive: T-47D breast 73.2% | BT-549 breast 104% | MDA-MB-435 melanoma 101% | SW-620 colon 55.4% | MCF7 breast 48% | KM12 colon 87.3%

O=c1oc2c(cc1-c1ccc([N+](=O)[O-])cc1)C(O)Oc1ccccc1-2 (centres undefined)
inactive: T-47D breast 75.3% | BT-549 breast 97.1% | MDA-MB-435 melanoma 89.3% | MCF7 breast 90.8% | HCT-116 colon 94.8% | HCC-2998 colon 94.3% | KM12 colon 95.4%

CCCCCCCCCCCCCCCCNC(=O)Nc1ccc2ccccc2c1
inactive: T-47D breast 108% | BT-549 breast 97.4% | MDA-MB-435 melanoma 103% | MCF7 breast 94.5% | HCT-116 colon 101% | HCC-2998 colon 109% | KM12 colon 111%

Cc1ccc(NC(=O)c2sc3nc4c(cc3c2N)C(=O)CCC4)cc1
inactive: T-47D breast 94.7% | BT-549 breast 86.4% | MDA-MB-435 melanoma 14.6% | MCF7 breast 67.7% | HCT-116 colon 91.7% | HCC-2998 colon 80.2% | KM12 colon 56.7%

COCCOCCOCCOCCOc1ccc2c(c1)C(=O)c1nc3ncccc3c(=O)n1-2
inactive: T-47D breast 11.3%
active: BT-549 breast -95.7% | MDA-MB-435 melanoma -100% | MCF7 breast -64.6% | HCT-116 colon -32.7% | HCC-2998 colon -68.1% | KM12 colon -57%

COc1cc(/C=C/c2cc(/C=C/c3ccc(O)c(OC)c3)n(C(=O)Cc3ccccc3)n2)ccc1O
inactive: HCC-2998 colon 17.2%
active: T-47D breast -7.75% | MDA-MB-435 melanoma -10.2% | SW-620 colon 4.63% | MCF7 breast -0.783% | HCT-116 colon 1.23% | KM12 colon 9.39%

CCN(CC)c1ccc(N=C2C=CC(=O)C=C2NC(C)=O)cc1
inactive: T-47D breast 82.5% | BT-549 breast 109% | MDA-MB-435 melanoma 124% | MCF7 breast 82.6% | HCT-116 colon 97.9% | KM12 colon 98.6%

COc1cc(Cl)cc(-c2nn(-c3cccc(NC(=O)c4cc(C(F)(F)F)cc(C(F)(F)F)c4)c3)cc2-c2ccncc2)c1
inactive: T-47D breast 53.4% | BT-549 breast 96.8% | MDA-MB-435 melanoma 80% | MCF7 breast 57.8% | HCT-116 colon 35.2% | HCC-2998 colon 78.3% | KM12 colon 55.5%

COc1ccc(/C=C2\CCc3ccccc3C2=O)cc1
active: MDA-MB-435 melanoma 9.53%
inactive: T-47D breast 92.5% | BT-549 breast 97.9% | MCF7 breast 85.7% | HCT-116 colon 94.3% | HCC-2998 colon 80.4% | KM12 colon 44.6%

COc1ccc(NC(=O)[C@@H]2C[C@H]2c2ccccc2)c(C(N)=O)c1
inactive: T-47D breast 91.1% | MDA-MB-435 melanoma 51.8% | SW-620 colon 90.9% | MCF7 breast 97.7% | HCT-116 colon 108% | HCC-2998 colon 94.7% | KM12 colon 87.4%

COc1ccc(CC(=O)Nc2nn3c(-c4cc(C(F)(F)F)cc(C(F)(F)F)c4)nnc3s2)cc1
inactive: T-47D breast 42.7% | MDA-MB-435 melanoma 57.1% | SW-620 colon 84.2% | MCF7 breast 66.9% | HCT-116 colon 61.9% | KM12 colon 65.7%

— PubChem BioAssay (NCI)
